Reference: PubChem BioAssay
Activity calls are given as the source filed them.

Tests used:
[1] = small molecules captured by biotinylated probe aFSTL3 – biochemical, small-molecule microarray, fluorescence 635/667, stem cell growth factor project, primary screen (AID 1064); conditions: higher = more signal;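 further: measures binding of the biotinylated anti-FSTL3 antibody to printed compounds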
[2] = binders from COS7 lysate, DM2A8 probe, primary screen, torsin A project, cell lysate, small-molecule microarray, fluorescence 635/667 (AID 1065); conditions: higher = more signal, COS7 lysate expressing mutant human TOR1A
[3] = small molecules captured by biotinylated probe aFGF2 – biochemical, small-molecule microarray, fluorescence 635/667, stem cell growth factor project, primary screen (AID 1067); conditions: higher = more signal;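 further: measures binding of biotinylated aFGF2 protein to printed compounds on slides; z-score merges feature fluorescence and signal-to-noise across triplicate slides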
[4] = small molecules captured by biotinylated probe aFGF10 – biochemical, small-molecule microarray, fluorescence 635/667, stem cell growth factor project, primary screen (AID 1071); conditions: higher = more signal;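 further: score merges 667 nm spot intensity and signal to noise from triplicate slides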
[5] = biological target: Neurogenic locus notch homolog protein 2 (Homo sapiens) (UniProt Q04721); experiment: small molecules binding Notch2 protein – biochemical, small-molecule microarray, 635 nm fluorescence, stem cell growth factors, primary screen (AID 1073); conditions: higher = more signal
[6] = biological target: Pro-neuregulin-1, membrane-bound isoform (Homo sapiens) (UniProt Q02297); experiment: small molecules binding neuregulin-1 protein – biochemical, small-molecule microarray, fluorescence 635/667, psychiatric disease protein project, primary screen (AID 1075); conditions: NRG1 binding, 635 nm fluorescence, higher = more signal;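 further: score combines 667 nm spot fluorescence with signal to noise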
[7] = tested on: Neuregulin-1 EGF-like domain; experiment: small molecules binding NRG1 EGF domain – biochemical, small-molecule microarray, 635 nm fluorescence, primary screen (AID 1081); conditions: higher = more signal;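 further: binding of the protein to compounds printed on small-molecule microarray slides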
[8] = FRG1 expression reporter modulators in myotubes – cell-based, C2C12 myotubes, firefly/Renilla luciferase, luminescence, FRG1 inhibition for FSHD, primary screen (AID 1084); conditions: FRG1 promoter luciferase, higher = more signal, called active from +8 up or from −8 down
[9] = small molecules captured by biotinylated probe aFST – biochemical, small-molecule microarray, fluorescence 635/667, stem cell growth factor project, primary screen (AID 1086); conditions: higher = more signal;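 further: score merges 667 nm fluorescence with signal-to-noise of each printed compound spot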
[10] = binders of probe aHhip on microarray, primary screen, stem cell growth factor project, biochemical, small-molecule microarray, fluorescence 635/667 (AID 1087); conditions: higher = more signal;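 further: score merges spot fluorescence at 667nm with spot signal to noise ratio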
[11] = tested on: PRMT1 (protein arginine N-methyltransferase 1); experiment: small molecules binding arginine methyltransferase PRMT1 – biochemical, small-molecule microarray, 635 nm fluorescence, primary screen (AID 1088); conditions: higher = more signal;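 further: binding of Prmt1 protein to compounds spotted on small-molecule microarray slides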
[12] = growth effects on S. cerevisiae YJM789 – YJM789 clinical isolate, OD600, 24 h, basal, primary screen (AID 1089); conditions: higher = more signal, called active from +8 up or from −8 down;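 further: growth of clinical yeast isolate S. cerevisiae YJM 789 seeded 1000 cells per well; test concentration not given here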
[13] = S. pombe growth modifiers, basal conditions – strain 972, OD600, 24 h, no modulator, primary screen (AID 1090);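 further: basal condition with compound alone and no growth modifier present; test concentration not given here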; conditions: S. pombe 972 growth, higher = more signal, called active from +8 up or from −8 down
[14] = budding yeast growth modifiers under rapamycin – strain BY4716, OD600, 96 h, primary screen (AID 1091); further: test concentration not given here; conditions: S. cerevisiae BY4716 + rapamycin, higher = more signal, called active from +8 up or from −8 down
[15] = biological target: Torsin-1A-interacting protein 2 (Homo sapiens) (UniProt Q8NFQ8); experiment: small molecules binding lysate-expressed LULL1 – cell lysate, human LULL1 lysate, 635/667 nm fluorescence, primary screen (AID 1092); conditions: small-molecule microarray, hLULL1 lysate binding, 635 nm fluorescence; higher = more signal;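 further: probe is lysate of COS7 cells overexpressing human LULL1; score merges per-feature 667 nm fluorescence with signal-to-noise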
[16] = optical density change of DRC41 E. coli – strain DRC41, OD650, 24 h, E. coli filamentation project, primary screen (AID 1093);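 further: MC1000 strain lacking acrAB efflux and sulA so SOS filamentation is blocked; test concentration not given here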; conditions: E. coli DRC41 growth, higher = more signal, called active from +8 up or from −8 down
[17] = probe aLefty2 binding to arrayed compounds – biochemical, biotinylated probe, 635/667 nm fluorescence, primary screen (AID 1094); conditions: small-molecule microarray, higher = more signal;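 further: score merges spot fluorescence near 667 nm with spot signal-to-noise ratio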
[18] = tested on: Noggin (protein binding on small-molecule microarray); experiment: small molecules binding Noggin protein – biochemical, 635/667 nm fluorescence, primary screen (AID 1095); conditions: 635 nm fluorescence, higher = more signal;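 further: score merges 667 nm feature fluorescence with signal to noise over triplicate slides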
[19] = biological target: Neurogenic locus notch homolog protein 3 (Homo sapiens) (UniProt Q9UM47); experiment: small molecules binding NOTCH3 protein – biochemical, 635/667 nm fluorescence, primary screen (AID 1096); conditions: small-molecule microarray, 635 nm fluorescence, higher = more signal
[20] = probe aEGFR binding to arrayed compounds – biochemical, biotinylated probe, 635/667 nm fluorescence, primary screen (AID 1097); conditions: small-molecule microarray, higher = more signal;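 further: probe is a biotinylated anti-EGFR antibody binding compounds printed on slides; score combines fluorescence near 667 nm and signal to noise of each spot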

Chain of Torsin-1A-interacting protein 2 (Homo sapiens) (Q8NFQ8 whole entry, looked up): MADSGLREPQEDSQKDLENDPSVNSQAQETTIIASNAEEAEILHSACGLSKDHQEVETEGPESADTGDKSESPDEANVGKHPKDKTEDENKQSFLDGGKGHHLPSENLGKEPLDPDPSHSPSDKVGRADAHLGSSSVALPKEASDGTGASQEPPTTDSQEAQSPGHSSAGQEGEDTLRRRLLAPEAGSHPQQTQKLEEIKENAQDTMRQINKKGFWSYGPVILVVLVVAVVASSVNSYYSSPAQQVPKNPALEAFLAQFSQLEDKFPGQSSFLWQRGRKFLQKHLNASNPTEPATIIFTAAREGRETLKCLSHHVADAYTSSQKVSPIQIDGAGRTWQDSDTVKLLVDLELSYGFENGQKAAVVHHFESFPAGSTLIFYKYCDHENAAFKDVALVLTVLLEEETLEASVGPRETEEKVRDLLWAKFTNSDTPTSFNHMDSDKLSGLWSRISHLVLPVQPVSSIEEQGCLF
Chain of Pro-neuregulin-1, membrane-bound isoform (Homo sapiens) (Q02297 whole entry, looked up, the tested form may be a part, canonical isoform): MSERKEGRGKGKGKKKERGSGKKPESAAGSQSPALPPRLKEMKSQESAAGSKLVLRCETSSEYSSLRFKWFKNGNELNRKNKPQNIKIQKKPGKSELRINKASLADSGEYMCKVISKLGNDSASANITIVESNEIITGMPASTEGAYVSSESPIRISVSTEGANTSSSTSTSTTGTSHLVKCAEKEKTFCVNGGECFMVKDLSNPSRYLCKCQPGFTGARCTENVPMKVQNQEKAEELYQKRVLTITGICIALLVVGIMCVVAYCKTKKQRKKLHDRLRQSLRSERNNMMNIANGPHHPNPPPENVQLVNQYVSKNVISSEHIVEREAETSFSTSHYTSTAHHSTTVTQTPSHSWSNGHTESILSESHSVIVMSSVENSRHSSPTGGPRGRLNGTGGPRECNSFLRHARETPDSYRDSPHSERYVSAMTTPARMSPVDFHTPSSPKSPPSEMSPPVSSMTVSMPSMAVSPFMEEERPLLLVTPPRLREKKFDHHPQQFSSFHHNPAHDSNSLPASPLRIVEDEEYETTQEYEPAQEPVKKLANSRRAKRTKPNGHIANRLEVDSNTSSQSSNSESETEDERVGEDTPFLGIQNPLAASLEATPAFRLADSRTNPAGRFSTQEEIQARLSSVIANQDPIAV
Chain of Neurogenic locus notch homolog protein 2 (Homo sapiens) (Q04721 whole entry, looked up, canonical isoform): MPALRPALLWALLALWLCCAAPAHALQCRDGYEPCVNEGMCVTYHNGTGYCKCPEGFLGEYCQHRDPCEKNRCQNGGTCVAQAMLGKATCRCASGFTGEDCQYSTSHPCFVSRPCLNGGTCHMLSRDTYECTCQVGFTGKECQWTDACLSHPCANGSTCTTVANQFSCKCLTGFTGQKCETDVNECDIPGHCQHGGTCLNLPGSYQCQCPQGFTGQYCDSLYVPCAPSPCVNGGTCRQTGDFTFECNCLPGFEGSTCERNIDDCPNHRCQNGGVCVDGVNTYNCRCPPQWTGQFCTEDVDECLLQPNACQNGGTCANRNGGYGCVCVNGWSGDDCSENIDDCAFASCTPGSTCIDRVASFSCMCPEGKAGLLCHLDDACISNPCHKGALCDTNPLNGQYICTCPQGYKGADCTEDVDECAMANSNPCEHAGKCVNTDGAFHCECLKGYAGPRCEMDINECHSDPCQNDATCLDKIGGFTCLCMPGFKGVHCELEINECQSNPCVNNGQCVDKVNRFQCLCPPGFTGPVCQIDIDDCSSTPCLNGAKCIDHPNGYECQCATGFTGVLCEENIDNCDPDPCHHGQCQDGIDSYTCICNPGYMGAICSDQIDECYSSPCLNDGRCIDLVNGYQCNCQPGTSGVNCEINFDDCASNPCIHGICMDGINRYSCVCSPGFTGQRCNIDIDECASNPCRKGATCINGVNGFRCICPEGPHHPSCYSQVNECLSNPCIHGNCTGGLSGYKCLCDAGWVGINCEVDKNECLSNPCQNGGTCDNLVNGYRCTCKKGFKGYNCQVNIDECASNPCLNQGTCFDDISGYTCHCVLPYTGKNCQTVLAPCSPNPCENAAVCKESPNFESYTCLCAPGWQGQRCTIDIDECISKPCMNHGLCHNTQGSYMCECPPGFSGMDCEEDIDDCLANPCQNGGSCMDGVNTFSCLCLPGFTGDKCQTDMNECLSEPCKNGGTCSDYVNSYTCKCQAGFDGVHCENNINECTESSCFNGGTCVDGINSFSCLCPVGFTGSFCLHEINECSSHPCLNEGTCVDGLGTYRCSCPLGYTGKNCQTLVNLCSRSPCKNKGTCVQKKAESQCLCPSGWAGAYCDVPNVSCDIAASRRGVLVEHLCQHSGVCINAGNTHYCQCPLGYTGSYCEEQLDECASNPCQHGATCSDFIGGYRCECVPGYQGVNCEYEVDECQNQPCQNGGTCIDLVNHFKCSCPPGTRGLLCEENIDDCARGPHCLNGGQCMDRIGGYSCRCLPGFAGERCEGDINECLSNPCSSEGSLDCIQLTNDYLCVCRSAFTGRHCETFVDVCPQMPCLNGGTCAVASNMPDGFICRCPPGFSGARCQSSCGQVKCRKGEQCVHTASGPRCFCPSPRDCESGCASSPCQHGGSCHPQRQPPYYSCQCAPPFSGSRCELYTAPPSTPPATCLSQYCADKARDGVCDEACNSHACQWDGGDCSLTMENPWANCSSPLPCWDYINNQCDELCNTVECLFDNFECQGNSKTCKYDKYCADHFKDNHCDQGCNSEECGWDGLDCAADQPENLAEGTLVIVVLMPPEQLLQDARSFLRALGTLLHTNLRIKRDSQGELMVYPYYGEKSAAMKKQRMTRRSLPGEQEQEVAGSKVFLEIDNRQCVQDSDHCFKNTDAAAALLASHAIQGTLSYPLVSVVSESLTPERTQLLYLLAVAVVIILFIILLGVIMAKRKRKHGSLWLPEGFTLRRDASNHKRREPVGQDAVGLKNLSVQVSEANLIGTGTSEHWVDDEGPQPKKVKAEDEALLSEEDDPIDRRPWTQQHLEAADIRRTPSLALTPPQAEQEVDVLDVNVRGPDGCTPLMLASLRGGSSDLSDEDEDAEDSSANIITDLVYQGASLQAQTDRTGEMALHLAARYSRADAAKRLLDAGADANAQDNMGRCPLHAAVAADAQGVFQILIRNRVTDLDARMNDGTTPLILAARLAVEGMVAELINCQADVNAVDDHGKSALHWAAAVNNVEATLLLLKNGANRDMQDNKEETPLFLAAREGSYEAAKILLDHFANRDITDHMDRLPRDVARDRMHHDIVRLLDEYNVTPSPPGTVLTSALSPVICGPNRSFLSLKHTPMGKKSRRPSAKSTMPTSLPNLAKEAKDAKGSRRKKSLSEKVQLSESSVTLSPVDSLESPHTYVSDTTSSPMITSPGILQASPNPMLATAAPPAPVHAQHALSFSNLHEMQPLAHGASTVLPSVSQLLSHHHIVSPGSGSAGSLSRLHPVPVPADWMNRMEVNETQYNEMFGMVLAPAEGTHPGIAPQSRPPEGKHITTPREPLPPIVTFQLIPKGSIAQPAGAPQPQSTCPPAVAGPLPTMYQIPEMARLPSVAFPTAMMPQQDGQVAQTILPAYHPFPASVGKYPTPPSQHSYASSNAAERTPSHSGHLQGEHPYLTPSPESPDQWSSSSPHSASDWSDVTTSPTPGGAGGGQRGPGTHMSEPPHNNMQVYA

| SMILES | composite z-score [1] | composite z-score [2] | composite z-score [3] | composite z-score [4] | composite z-score [5] | composite z-score [6] | composite z-score [7] | z-score [8] | composite z-score [9] | composite z-score [10] | composite z-score [11] | z-score [12] | z-score [13] | z-score [14] | composite z-score [15] | z-score [16] | composite z-score [17] | composite z-score [18] | composite z-score [19] | composite z-score [20] |
| --- | --- | --- | --- | --- | --- | --- | --- | --- | --- | --- | --- | --- | --- | --- | --- | --- | --- | --- | --- | --- |
| COCCOC(=O)N1C(=O)[C@@]2(c3cc(C#Cc4ccc(OC)cc4)ccc31)[C@H](c1ccccc1OCCO)N1[C@H](c3ccccc3)[C@H](c3ccccc3)OC(=O)[C@H]1[C@@H]2C(=O)N1CCCCCCC1 | 3.55 | 1.2 | 0.903 | 0.573 | 1.3 | 1.7 | 0.961 | -0.633 (inactive) | 3.39 | 1.47 | 1.27 | -1.44 (inactive) | 0.423 (inactive) | 3.91 (inactive) | 3.85 | 1.53 (inactive) | 1.71 | 1.97 | 0.841 | 1.17 |
| Cc1cc(C)c(C(O)C2C=CC3C(=O)NC(=O)C3N2Nc2ccc(Cl)cc2Cl)c(C)c1 (stereo not given) | 0.246 | -0.33 | 0.059 | 0.495 | 1.49 | 1.65 | 1.01 | 2.81 (inactive) | 1.64 | -0.0618 | 1.2 | -1.67 (inactive) | -3.28 (inactive) | 2.14 (inactive) | 3.42 | -2.14 (inactive) | 0.114 | 0.364 | 0.874 | -0.0581 |
| C=CC[C@@]1(C(=O)N2CCOCC2)N=C(c2ccc(OCCCO)cc2)O[C@@H]1c1ccccc1CN=[N+]=[N-] | -0.0448 | 0.326 | 0.141 | 1.01 | 1.62 | 1.53 | 1.15 | -1.21 (inactive) | 1.17 | 0.0722 | 1.56 | 0.0366 (inactive) | 0.472 (inactive) | -0.74 (inactive) | 3.28 | 0.0893 (inactive) | 0.691 | 0.355 | 1.09 | 0.776 |
| COCCOC(=O)N1C(=O)[C@@]2(c3cc(C#CC4=CCCCC4)ccc31)[C@H](c1ccc(OCCO)cc1)N1[C@H](c3ccccc3)[C@H](c3ccccc3)OC(=O)[C@H]1[C@@H]2C(=O)NC[C@H](O)c1ccccc1 | 0.82 | 0.366 | -0.0032 | 0.246 | 1.24 | -0.118 | 1.15 | 0.745 (inactive) | 1.44 | 0.187 | 1.54 | 2.04 (inactive) | 0.798 (inactive) | 5.7 (inactive) | 2.6 | 0.546 (inactive) | 0.789 | 1.11 | 1.07 | 0.108 |
| NC(=O)NCC#Cc1ccc2c(c1)[C@]1(C(=O)N2)[C@H](C(=O)NC[C@H](O)c2ccccc2)[C@H]2C(=O)O[C@H](c3ccccc3)[C@H](c3ccccc3)N2[C@@H]1c1ccc(OCCO)cc1 | 0.565 | 0.699 | -0.031 | 0.852 | 0.103 | 0.897 | 0.537 | 1.71 (inactive) | 0.0377 | -0.131 | 0.889 | 2.75 (inactive) | 0.682 (inactive) | 3.73 (inactive) | 1.21 | 1.63 (inactive) | 0.156 | -0.0728 | 0.0556 | -0.0078 |
| CO[C@H]1O[C@H](CO)[C@@H](OC(=O)Nc2ccc3c(c2)OCO3)[C@H](OC(=O)c2cc3ccccc3[nH]2)[C@H]1OC(=O)c1cc2ccccc2[nH]1 | -0.0446 | -0.152 | -0.0047 | 0.236 | -0.904 | 0.386 | 0.514 | 1.13 (inactive) | -0.598 | 0.0623 | 0.391 | -2.1 (inactive) | -0.908 (inactive) | 0.489 (inactive) | -0.33 | 0.382 (inactive) | 0.0204 | 0.111 | 0.123 | -0.0828 |
| O=C(NCc1ccccc1)[C@@H]1c2ccccc2C(=O)N(Cc2ccccc2C(F)(F)F)[C@H]1c1ccc(CO)cc1 | -0.234 | 0.55 | -0.0451 | -0.0459 | -0.927 | 0.48 | 1.25 | -3.23 (inactive) | -0.428 | -0.293 | 1.45 | 0.397 (inactive) | 0.234 (inactive) | -0.0066 (inactive) | 1.83 | 0.479 (inactive) | -0.179 | -0.483 | -0.0406 | -0.212 |
| NC(N)=NCCCn1cc(CNC(=O)[C@@H](N)Cc2ccccc2)nn1 | 0.236 | 0.236 | 0.0263 | -0.0436 | -0.0857 | 1.28 | 1.49 | 1.28 (inactive) | 0.044 | 0.0053 | 0.605 | 0.567 (inactive) | -0.627 (inactive) | -0.933 (inactive) | 1.14 | -1.08 (inactive) | 0.0616 | 0.743 | 0.179 | 0.0221 |
| CO[C@]12C=C(Br)[C@@H](C[C@@H]1c1cccc(C)c1)[C@@]1(CO1)C2=O | -0.233 | 0.0322 | -0.0718 | 0.211 | -0.217 | 0.518 | 0.0046 | 1.22 (inactive) | -0.221 | -0.0708 | 0.435 | -0.354 (inactive) | -5.17 (inactive) | -1.67 (inactive) | 0.469 | -0.0461 (inactive) | -0.145 | 0.569 | 0.537 | -0.115 |
| COC(=O)c1c(CC[C@@H](CO)NC(=O)N[C@H](Cn2cc(C3(O)CCCCC3)nn2)C(C)C)oc(C(C)=O)c1C(=O)OC | -0.413 | 0.945 | -0.003 | 0.815 | 0.759 | 0.759 | 1.07 | 0.324 (inactive) | 0.253 | -0.0237 | 1.57 | -0.325 (inactive) | -2.39 (inactive) | 0.0762 (inactive) | 1.12 | 1.66 (inactive) | -0.0437 | 1.86 | 1.08 | 0.0274 |
